Screening data (PubChem)
Rows were chosen to be rich in hits. Some 8.9% of all compounds tested hit in one or more screens of this group.
IMPase cell inh: cell-permeable inhibitors of inositol monophosphatase (IMPase); inhibition (IP1 accumulation), % at 46.1 µM; CHO-M1 cells, IP1 accumulation, HTRF TR-FRET ratio; 120,000 tested, under 10 active; active = well fitted curve in the direction sought with a large enough effect in the signal ratio, not every such curve was filed as active; inconclusive = small, poorly fitted or top-dose-only effect, or a change in a side signal; inactive = no such curve, though single readings can be large or run the other way; the % refers to the signal ratio;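 also: cells stimulated with carbachol in lithium chloride buffer; higher means more IMPase inhibition seen as more IP1 and lower FRET ratio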
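Seeded CHO-M1 cells were dosed with compound at up to 46 uM, stimulated with carbachol for 30 min, then lysed in IP-One detection reagents. Higher IP1 lowers the TR-FRET signal.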
HPGD block: HPGD (human) dehydrogenase inhibition. 150,000 compounds, 4.3% hits. purified HPGD, NADH fluorescence kinetic, PGE2 substrate. AID 894. Potency, µM, most hits filed as inhibitors; active = well fitted inhibition curve with a large enough effect, not every such curve was filed as active; inconclusive = small, poorly fitted or top-dose-only effect, or another doubt; inactive = no such curve, though single readings can be large or run the other way
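NADH formation kinetics: reaction with 30 uM PGE2 and 1 mM NAD+ (final), 20 nM enzyme, Tris-HCl pH 8 with Tween 20, after 15 min compound preincubation at room temperature. Fluorescence change, last versus first of five reads.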
IMPase Li cell: IMPase inhibition in cells with lithium potentiation. CHO-M1 cells, IP1 TR-FRET (IP-One), carbachol + lithium. Potency, µM (highest dose often 59.4 µM), most hits filed as inhibitors. 210,000 compounds, 0.35% hits. AID 1457;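 also: IP1 builds up when IMPase is blocked and the TR-FRET signal falls; nearly all actives have a fitted effect of over 50% in size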
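CHO-M1, 2000 cells/well, 16–30 h culture; cpd + low Li+, 30 min 37C; lysis with d2-IP1/Eu-anti-IP1 Ab, 10 min RT; TR-FRET 665/620 ratio and 620 channel; AC50 via Hill.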
ALDH1A1 inh: blocks purified human ALDH1A1 activity | Purified ALDH1A1, NADH fluorescence, propionaldehyde substrate | 220,000 compounds, 7.3% hits | Potency, µM (titrated, usually from 75.3 µM), hits mostly inhibitors | P00352; active = well fitted inhibition curve with a large enough effect, not every such curve was filed as active; inconclusive = small, poorly fitted or top-dose-only effect, or another doubt; inactive = no such curve, though single readings can be large or run the other way
Target sequence (P00352 whole entry, looked up): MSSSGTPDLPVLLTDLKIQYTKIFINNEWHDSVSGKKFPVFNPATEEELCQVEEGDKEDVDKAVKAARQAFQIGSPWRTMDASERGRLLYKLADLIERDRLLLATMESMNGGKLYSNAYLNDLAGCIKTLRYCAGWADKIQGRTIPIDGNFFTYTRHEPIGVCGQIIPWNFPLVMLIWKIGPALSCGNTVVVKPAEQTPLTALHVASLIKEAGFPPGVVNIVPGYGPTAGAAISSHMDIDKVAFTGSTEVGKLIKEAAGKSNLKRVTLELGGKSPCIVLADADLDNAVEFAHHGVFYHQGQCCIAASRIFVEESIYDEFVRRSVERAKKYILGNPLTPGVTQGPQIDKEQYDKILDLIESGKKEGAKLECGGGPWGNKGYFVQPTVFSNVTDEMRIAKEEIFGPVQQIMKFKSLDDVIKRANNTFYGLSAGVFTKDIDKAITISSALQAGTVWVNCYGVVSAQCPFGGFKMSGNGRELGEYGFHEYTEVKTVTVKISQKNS
NPSR antagonist: blocks cAMP signaling of the human neuropeptide S receptor. Q6W5P4. CHO-NPSR cells, cAMP TR-FRET, antagonist mode. Potency, µM (top dose mostly 38.3 µM), actives largely listed as inhibitors. 220,000 compounds, 1% hits; also: nearly all actives have a fitted effect of over 50% in size
ALOX12 inhib: blocks human 12-lipoxygenase activity. P18054. purified 12-hLO, xylenol orange hydroperoxide absorbance. Potency, µM (top dose mostly 57.1 µM), actives largely listed as inhibitors. 150,000 compounds, 0.12% hits. AID 1452; also: nearly all actives have a fitted effect of over 55% in size
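Xylenol orange chromogenic assay: hydroperoxide from 12hLO oxidises Fe(II), giving red-shifted Fe(III)-XO absorbance. Conditions: 150 nM enzyme, 40 uM arachidonic acid, 25 mM Hepes pH 7.0, 0.01% Triton X-100, 30 min, room temperature.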
Large screens that a line does not name were inactive. Unless noted, calls follow the shape of the dose curve; as a rule, active = well fitted curve in the direction sought with a large enough effect; inconclusive = small, poorly fitted or top-dose-only effect, or another doubt; inactive = no such curve, though single readings can be large; an effect the other way counts as inactive or inconclusive.

CCOC(=O)c1cc(NC(=O)c2ccco2)ccc1N1CCOCC1	none (no result: IMPase cell inh, HPGD block, ALOX12 inhib)
COc1ccc(Cl)cc1N1CC(C(=O)Nc2nccs2)CC1=O (stereo unspecified)	none
CCCCN(c1ccccc1)c1ncnc2nc[nH]c12	ALDH1A1 inh 11µM
Clc1cccc(Nc2nc(-c3ccncc3)cs2)c1	none (no result: IMPase cell inh, HPGD block, ALOX12 inhib)
COC(=O)c1ccc(CS(=O)(=O)c2ccccc2C)o1	ALDH1A1 inh 2.2µM, ALOX12 inhib inconclusive
COc1ccc2nc(/C=N/NC(=O)CCNC(=O)OC(C)(C)C)ccc2c1	none (no result: IMPase cell inh, HPGD block, IMPase Li cell, ALDH1A1 inh, ALOX12 inhib)
CN(CC(=O)Nc1cc([N+](=O)[O-])ccc1Cl)Cc1ccc(Br)cc1	ALDH1A1 inh 10µM
Cc1oc(-c2ccccc2)cc1C(=O)Nc1cccc(/C=C/C(=O)O)c1	none (no result: IMPase cell inh, HPGD block, ALOX12 inhib)
CC(C)C(=O)NC(c1ccc(N(C)C)cc1)c1c(O)ccc2ccccc12 (stereo unspecified)	none (no result: IMPase cell inh, HPGD block, IMPase Li cell, ALDH1A1 inh, ALOX12 inhib)
CCn1cc(C(=O)NCc2ccc3c(c2)OCO3)c(=O)c2cc(F)c(N3CCN(C)CC3)cc21	HPGD block inconclusive, ALDH1A1 inh inconclusive
O=C(CCN1C(=O)C2C3CC(C(Br)C3Br)C2C1=O)OCC(=O)c1ccccc1 (stereo unspecified)	none
COc1cc(C=O)ccc1OCCCCOc1ccccc1[N+](=O)[O-]	ALDH1A1 inh 5µM (no result: IMPase cell inh)
COc1ccc(C(C#N)C2(C)OCCO2)cc1OC (stereo unspecified)	ALDH1A1 inh 11µM
CCOCCCNC(=O)/C(C#N)=C/c1ccc([N+](=O)[O-])o1	ALDH1A1 inh 4µM, NPSR antagonist inconclusive (no result: IMPase cell inh, HPGD block, ALOX12 inhib)
Cc1sc(NC(=O)c2ccco2)c(CN2CCN(Cc3ccccc3)CC2)c1C	ALDH1A1 inh 28µM, NPSR antagonist inconclusive (no result: IMPase cell inh, HPGD block, ALOX12 inhib)
Cc1ccc(O)c(C2=NNC(O)(C(F)(F)F)C2)c1 (stereo unspecified)	HPGD block 25µM
COc1ccccc1CNC(=O)c1ccc(-c2ccccc2Cl)o1	ALDH1A1 inh 14µM (no result: IMPase cell inh)
Cc1ccc(Cl)cc1NC(=S)N(Cc1cccnc1)Cc1ccccc1Cl	ALDH1A1 inh 11µM (no result: IMPase cell inh, HPGD block, ALOX12 inhib)
Brc1cc2c(cc1/C=N/Nc1nc(N3CCCC3)nc(N3CCOCC3)n1)OCO2	ALDH1A1 inh 14µM
CC1(C)CC(=O)C2=C(C1)NC(SCC(N)=O)=C(C#N)C21CCCCC1	ALDH1A1 inh inconclusive
CN1CCN(C(=S)Nc2cc([N+](=O)[O-])ccc2Cl)CC1	ALDH1A1 inh 20µM (no result: IMPase cell inh)
COc1ccc(S(=O)(=O)N2CCCN(CC(=O)C(C)(C)C)CC2)cc1	ALDH1A1 inh 20µM
COc1ccccc1NC(=O)c1c(NC(=O)CCC(=O)O)sc2c1CCCCC2	ALDH1A1 inh 22µM (no result: IMPase cell inh, HPGD block, IMPase Li cell, ALOX12 inhib)
CCOc1ccc(NC(=O)C2CC(=O)OC2c2ccccc2)cc1 (stereo unspecified)	ALDH1A1 inh 25µM (no result: IMPase cell inh, HPGD block, ALOX12 inhib)
CC1CCCCC1NC(=O)C1CCN(C(=O)c2sccc2-n2cccc2)CC1 (stereo unspecified)	ALDH1A1 inh 1.12µM, NPSR antagonist inconclusive
N#CC1=C2SCC(O)(c3ccccc3)N2C(=O)CC1c1ccccc1F (stereo unspecified)	ALDH1A1 inh inconclusive
O=C(O)c1c[nH]c2c(ccc3[nH]cc(C(=O)O)c(=O)c32)c1=O	none (no result: IMPase cell inh, NPSR antagonist)
COc1ccc(NC(=O)/C(C#N)=C/c2cc(C)n(-c3ccc(N4CCOCC4)c([N+](=O)[O-])c3)c2C)cc1	none
COc1cc(/C=N/n2cnnc2)ccc1OS(=O)(=O)c1ccccc1[N+](=O)[O-]	none (no result: IMPase cell inh)
CC(C)(C)c1ccc(C(=O)Nc2ccc(C=C(C#N)C#N)cc2)cc1	ALDH1A1 inh 4µM (no result: IMPase cell inh)
COc1ccc2nc(NC(=O)C3CCCO3)sc2c1 (stereo unspecified)	none (no result: IMPase cell inh, HPGD block, ALOX12 inhib)
Cc1cn([C@H]2C[C@H](N=[N+]=[N-])[C@@H](CO)O2)c(=O)[nH]c1=O	none (no result: IMPase cell inh)
COc1ccccc1CN(Cc1nc2ccccc2c(=O)[nH]1)S(=O)(=O)c1ccc2ccccc2c1	ALDH1A1 inh inconclusive
COc1ccc(N2C(=O)[C@@H]3[C@H](C2=O)[C@H]2C=CC=NN2[C@@H]3C(=O)Nc2ccc(Cl)cc2)cc1	none (no result: IMPase cell inh, HPGD block, IMPase Li cell, ALDH1A1 inh, ALOX12 inhib)
COC(=O)c1cccc(NC(=O)C2COc3ccccc3O2)c1C (stereo unspecified)	none
COc1cc([N+](=O)[O-])cc2sc(NC(=O)C3CC3)nc12	IMPase Li cell 22µM, NPSR antagonist inconclusive (no result: IMPase cell inh, HPGD block, ALOX12 inhib)
O=C(c1ccc2nc(-c3ccco3)c(-c3ccco3)nc2c1)N1CCN(c2ccccc2)CC1	HPGD block inconclusive, ALDH1A1 inh 8.9µM, NPSR antagonist inconclusive
